Experimental data taken from the supplement of paper PMC10849652.
The full data set covers some 7,900 targets. This sample favours those with a hit. About 0.6% of all pairs of compound and target were hits.

Compound: C1=CC=C(C=C1)[C@H](COC2=CC3=C(C=C2)NC(=O)N3)NC(=O)C4=CC=CN(C4=O)CC5=CC(=C(C=C5)F)F
Assay: log2 fold change, soluble protein after heating vs DMSO (PISA); higher = thermal stabilisation; K562 cells, 10 uM, 30 min; active = over 0.2 and 3.5 SD of the protein, either way, in both replicates (recomputed)
Summary of the method: (§1)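 Thermal stability values are relative to control samples and come from duplicates. They are expressed as log2 fold changes. For measurement, K562 cells (2×10^6 cells/mL) received 10 μM compound for 30 min, and aliquots were heated for 3 min over 48°C-58°C, pooled, and extracted at 4°C in PBS with 0.5% NP-40. Soluble protein, the supernatant after 21,000xg for 90 min, was quantified by TMTpro 16plex LC-MS/MS with equalised channel sums.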

Sequence of UniProt Q16254 (Q16254 whole entry, looked up): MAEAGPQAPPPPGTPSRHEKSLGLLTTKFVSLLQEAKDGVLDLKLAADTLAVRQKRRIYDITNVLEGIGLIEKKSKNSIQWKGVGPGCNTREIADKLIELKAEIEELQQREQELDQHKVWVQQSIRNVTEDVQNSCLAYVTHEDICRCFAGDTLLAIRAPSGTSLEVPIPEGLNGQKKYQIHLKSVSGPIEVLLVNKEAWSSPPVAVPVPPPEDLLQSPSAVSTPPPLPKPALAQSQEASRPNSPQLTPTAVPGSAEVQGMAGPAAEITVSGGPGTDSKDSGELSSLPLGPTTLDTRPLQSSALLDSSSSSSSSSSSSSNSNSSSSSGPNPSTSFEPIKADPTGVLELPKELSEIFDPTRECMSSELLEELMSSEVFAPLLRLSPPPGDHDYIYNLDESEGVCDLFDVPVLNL
Sequence of UniProt P39880 (P39880 whole entry, looked up): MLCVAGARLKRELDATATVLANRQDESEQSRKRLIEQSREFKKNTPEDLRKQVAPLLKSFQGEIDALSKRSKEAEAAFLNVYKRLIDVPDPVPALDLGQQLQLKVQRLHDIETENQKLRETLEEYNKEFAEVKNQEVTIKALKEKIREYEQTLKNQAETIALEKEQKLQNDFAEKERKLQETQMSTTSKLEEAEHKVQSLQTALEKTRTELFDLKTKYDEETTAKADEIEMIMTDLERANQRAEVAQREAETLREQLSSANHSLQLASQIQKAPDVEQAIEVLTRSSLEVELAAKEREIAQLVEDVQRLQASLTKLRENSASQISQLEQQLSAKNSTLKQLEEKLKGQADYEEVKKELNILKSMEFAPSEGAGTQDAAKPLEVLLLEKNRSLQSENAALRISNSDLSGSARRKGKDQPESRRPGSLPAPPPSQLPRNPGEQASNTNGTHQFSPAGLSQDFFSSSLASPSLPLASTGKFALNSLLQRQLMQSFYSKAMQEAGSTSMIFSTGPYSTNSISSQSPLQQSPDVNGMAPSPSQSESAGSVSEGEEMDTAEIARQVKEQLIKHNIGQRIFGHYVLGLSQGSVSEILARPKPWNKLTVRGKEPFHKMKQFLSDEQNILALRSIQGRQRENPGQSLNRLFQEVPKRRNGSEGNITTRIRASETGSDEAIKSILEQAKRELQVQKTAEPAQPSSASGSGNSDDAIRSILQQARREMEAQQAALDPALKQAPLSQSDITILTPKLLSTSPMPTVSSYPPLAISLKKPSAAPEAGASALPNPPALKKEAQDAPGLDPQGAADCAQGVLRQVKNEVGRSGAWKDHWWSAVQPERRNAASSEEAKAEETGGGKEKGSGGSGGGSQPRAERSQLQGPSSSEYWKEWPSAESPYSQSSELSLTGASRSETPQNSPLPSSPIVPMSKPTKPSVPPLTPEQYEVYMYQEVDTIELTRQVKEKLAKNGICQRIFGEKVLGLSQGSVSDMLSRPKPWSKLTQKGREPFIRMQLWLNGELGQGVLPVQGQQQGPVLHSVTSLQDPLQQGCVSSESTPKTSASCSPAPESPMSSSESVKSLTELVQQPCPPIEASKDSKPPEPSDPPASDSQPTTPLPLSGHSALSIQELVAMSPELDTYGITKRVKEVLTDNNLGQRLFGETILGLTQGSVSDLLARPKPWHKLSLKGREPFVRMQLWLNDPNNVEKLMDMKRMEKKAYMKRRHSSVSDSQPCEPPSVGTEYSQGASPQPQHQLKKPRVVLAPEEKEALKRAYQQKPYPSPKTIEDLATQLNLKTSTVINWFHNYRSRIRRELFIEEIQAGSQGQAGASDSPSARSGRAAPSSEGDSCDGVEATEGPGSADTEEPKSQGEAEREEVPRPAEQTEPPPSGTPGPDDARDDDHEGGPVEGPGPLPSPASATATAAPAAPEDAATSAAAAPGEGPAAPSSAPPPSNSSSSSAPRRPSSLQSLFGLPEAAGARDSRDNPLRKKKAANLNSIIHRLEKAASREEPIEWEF
Sequence of UniProt Q9NZN4 (Q9NZN4 whole entry, looked up): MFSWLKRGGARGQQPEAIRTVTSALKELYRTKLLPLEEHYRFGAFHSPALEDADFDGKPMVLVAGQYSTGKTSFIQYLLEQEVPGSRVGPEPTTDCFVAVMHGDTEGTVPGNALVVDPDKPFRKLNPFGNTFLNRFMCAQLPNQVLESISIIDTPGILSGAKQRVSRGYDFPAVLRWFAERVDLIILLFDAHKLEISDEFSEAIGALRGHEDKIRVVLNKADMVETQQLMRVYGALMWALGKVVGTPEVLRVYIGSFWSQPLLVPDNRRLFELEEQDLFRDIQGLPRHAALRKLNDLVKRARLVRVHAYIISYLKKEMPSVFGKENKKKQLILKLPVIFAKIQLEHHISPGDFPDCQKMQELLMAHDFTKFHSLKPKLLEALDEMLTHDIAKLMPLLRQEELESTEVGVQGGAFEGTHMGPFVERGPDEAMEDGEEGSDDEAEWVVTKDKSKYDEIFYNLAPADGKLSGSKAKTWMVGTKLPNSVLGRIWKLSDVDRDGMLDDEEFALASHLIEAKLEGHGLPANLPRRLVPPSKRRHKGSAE
Sequence of UniProt P68104 (P68104 whole entry, looked up): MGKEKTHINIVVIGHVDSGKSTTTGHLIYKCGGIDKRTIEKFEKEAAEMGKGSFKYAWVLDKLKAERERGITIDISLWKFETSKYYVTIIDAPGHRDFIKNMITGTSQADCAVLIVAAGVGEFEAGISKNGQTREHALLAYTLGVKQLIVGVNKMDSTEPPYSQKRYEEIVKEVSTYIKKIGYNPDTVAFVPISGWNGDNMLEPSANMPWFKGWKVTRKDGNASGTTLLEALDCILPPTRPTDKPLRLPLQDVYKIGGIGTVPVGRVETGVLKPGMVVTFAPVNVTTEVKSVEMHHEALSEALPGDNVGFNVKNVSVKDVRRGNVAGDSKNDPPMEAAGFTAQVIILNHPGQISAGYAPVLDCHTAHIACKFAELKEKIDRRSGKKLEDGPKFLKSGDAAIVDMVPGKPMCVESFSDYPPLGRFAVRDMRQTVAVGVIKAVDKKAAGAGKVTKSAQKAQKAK
Sequence of UniProt Q15075 (Q15075 whole entry, looked up): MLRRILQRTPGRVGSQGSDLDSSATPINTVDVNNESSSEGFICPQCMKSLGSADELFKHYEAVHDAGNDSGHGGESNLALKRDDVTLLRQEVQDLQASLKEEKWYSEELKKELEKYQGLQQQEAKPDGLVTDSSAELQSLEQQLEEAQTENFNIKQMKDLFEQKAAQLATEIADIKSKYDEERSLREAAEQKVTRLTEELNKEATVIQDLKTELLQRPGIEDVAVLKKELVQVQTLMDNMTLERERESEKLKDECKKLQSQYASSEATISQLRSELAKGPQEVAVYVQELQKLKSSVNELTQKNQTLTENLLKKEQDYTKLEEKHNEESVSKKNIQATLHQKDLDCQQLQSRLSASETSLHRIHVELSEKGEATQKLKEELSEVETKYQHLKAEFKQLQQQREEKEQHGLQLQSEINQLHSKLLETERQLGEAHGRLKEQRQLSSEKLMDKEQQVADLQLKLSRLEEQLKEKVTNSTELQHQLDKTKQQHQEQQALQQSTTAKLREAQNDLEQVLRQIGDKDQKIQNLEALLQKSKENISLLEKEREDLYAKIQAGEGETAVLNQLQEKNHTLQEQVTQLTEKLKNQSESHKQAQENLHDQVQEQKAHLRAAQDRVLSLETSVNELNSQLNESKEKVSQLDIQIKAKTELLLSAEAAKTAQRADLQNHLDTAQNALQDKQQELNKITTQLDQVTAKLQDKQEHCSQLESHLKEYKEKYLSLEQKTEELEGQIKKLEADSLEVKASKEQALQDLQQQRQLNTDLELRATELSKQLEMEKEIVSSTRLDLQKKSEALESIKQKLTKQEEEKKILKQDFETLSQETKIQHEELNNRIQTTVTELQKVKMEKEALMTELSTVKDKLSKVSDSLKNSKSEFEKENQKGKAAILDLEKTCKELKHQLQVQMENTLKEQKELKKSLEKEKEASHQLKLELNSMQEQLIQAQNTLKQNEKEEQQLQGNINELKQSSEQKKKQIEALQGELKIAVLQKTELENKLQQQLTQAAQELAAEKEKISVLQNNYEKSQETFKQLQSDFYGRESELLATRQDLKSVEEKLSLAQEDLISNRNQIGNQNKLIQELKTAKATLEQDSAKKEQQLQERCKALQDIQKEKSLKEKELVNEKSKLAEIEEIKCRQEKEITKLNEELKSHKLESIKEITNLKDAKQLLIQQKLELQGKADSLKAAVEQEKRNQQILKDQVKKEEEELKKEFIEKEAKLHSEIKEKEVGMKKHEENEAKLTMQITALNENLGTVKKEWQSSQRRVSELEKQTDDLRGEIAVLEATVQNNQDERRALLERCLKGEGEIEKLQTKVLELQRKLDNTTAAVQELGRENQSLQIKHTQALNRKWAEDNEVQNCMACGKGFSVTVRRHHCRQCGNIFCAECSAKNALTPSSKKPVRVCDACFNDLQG
Sequence of UniProt Q96F86 (Q96F86 whole entry, looked up): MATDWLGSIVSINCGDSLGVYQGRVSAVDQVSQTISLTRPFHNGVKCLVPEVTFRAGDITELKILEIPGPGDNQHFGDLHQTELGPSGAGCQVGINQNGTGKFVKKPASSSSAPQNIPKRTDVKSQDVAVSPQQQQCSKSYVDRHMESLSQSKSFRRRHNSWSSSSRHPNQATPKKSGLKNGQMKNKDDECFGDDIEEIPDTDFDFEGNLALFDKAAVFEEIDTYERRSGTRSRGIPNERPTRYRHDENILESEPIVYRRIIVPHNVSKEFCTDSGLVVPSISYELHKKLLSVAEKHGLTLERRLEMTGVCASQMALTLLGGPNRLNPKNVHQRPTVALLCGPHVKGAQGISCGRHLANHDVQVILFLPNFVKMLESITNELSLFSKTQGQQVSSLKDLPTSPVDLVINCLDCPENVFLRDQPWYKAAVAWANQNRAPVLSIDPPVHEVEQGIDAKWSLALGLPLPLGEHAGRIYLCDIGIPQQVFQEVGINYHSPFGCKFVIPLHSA
Sequence of UniProt O60888 (O60888 whole entry, looked up): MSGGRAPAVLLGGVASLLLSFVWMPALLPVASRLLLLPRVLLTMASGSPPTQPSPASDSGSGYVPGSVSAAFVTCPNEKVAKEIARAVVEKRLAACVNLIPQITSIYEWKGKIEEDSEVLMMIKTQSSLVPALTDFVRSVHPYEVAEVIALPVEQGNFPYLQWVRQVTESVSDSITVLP

For EEA1 (UniProt Q15075), which log2 fold change is on record?
The log2 fold change was 0.022 (inactive).

Which log2 fold change does the source give for FAM118A (UniProt Q9NWS6) here?
Its log2 fold change is -0.079 (inactive).

For FADS1, A0A0A0MR51, which log2 fold change is on record?
Its log2 fold change is -0.051 (inactive).

For DDX4 (UniProt Q9NQI0), which log2 fold change is on record?
The log2 fold change was 0.052 (inactive).

For DUS3L (UniProt Q96G46), which log2 fold change is on record?
Its log2 fold change is 0.073 (inactive).

DHRS7B (UniProt Q6IAN0) was tested. Which log2 fold change did it give?
The log2 fold change was 0.054 (inactive).

DNAJC1 (UniProt Q96KC8) was tested. Which log2 fold change did it give?
Its log2 fold change is -0.024 (inactive).

How did the log2 fold change turn out when EGR1 (UniProt P18146) was run?
The log2 fold change was 0.034 (inactive).

How did the log2 fold change turn out when FAM160B1 (UniProt Q5W0V3) was run?
Its log2 fold change is -0.005 (inactive).

Which log2 fold change does the source give for EXOC5 (UniProt O00471) here?
The log2 fold change was -0.069 (inactive).

With EEF1D isoform 2 (UniProt P29692) as the target, how does the log2 fold change read?
The log2 fold change was -0.031 (inactive).

How did the log2 fold change turn out when ELOVL5 isoform 2 (UniProt Q9NYP7) was run?
Its log2 fold change is -0.056 (inactive).

For DSN1 (UniProt Q9H410), which log2 fold change is on record?
The log2 fold change was 0.02 (inactive).

How did the log2 fold change turn out when DTNBP1 (UniProt Q96EV8) was run?
Its log2 fold change is -0.033 (inactive).

Which log2 fold change does the source give for ETNK1 (UniProt Q9HBU6) here?
The log2 fold change was 0 (inactive).

With CUTA isoform 2 (UniProt O60888) as the target, how does the log2 fold change read?
The log2 fold change was 0.099 (inactive).

Which log2 fold change does the source give for ESYT1 isoform 2 (UniProt Q9BSJ8) here?
Its log2 fold change is -0.063 (inactive).

With DHPS (UniProt P49366) as the target, how does the log2 fold change read?
Its log2 fold change is -0.014 (inactive).

FAM241A (UniProt Q8N8J7) was tested. Which log2 fold change did it give?
The log2 fold change was -0.046 (inactive).

ECH1 (UniProt Q13011) was tested. Which log2 fold change did it give?
The log2 fold change was -0.072 (inactive).

Which log2 fold change does the source give for DUS2 (UniProt Q9NX74) here?
Its log2 fold change is 0.024 (inactive).

Which log2 fold change does the source give for EIF4E2 (UniProt O60573) here?
Its log2 fold change is -0.043 (inactive).

Which log2 fold change does the source give for DDOST (UniProt P39656) here?
Its log2 fold change is 0.018 (inactive).

For EDC3 (UniProt Q96F86), which log2 fold change is on record?
The log2 fold change was -0.198 (inactive).

Which log2 fold change does the source give for E2F4 (UniProt Q16254) here?
Its log2 fold change is 0.006 (inactive).

With EHD2 (UniProt Q9NZN4) as the target, how does the log2 fold change read?
The log2 fold change was -0.018 (inactive).

Which log2 fold change does the source give for EEF1A1 (UniProt P68104) here?
Its log2 fold change is 0.112 (inactive).

How did the log2 fold change turn out when DBR1 (UniProt Q9UK59) was run?
Its log2 fold change is 0.023 (inactive).

For CTSB (UniProt P07858), which log2 fold change is on record?
The log2 fold change was -0.015 (inactive).

With DPH5 isoform 5 (UniProt Q9H2P9) as the target, how does the log2 fold change read?
Its log2 fold change is -0.025 (inactive).

Which log2 fold change does the source give for CUX1 isoform 3 (UniProt P39880) here?
Its log2 fold change is 0 (inactive).

For EGLN1 (UniProt Q9GZT9), which log2 fold change is on record?
The log2 fold change was 0.055 (inactive).

With DEGS1 (UniProt O15121) as the target, how does the log2 fold change read?
Its log2 fold change is 0.083 (inactive).

FAM177A1 isoform 2 (UniProt Q8N128) was tested. Which log2 fold change did it give?
The log2 fold change was -0.073 (inactive).

With CTU1 (UniProt Q7Z7A3) as the target, how does the log2 fold change read?
The log2 fold change was -0.061 (inactive).

For EDC4 (UniProt Q6P2E9), which log2 fold change is on record?
Its log2 fold change is 0.02 (inactive).

With DHX36 (UniProt Q9H2U1) as the target, how does the log2 fold change read?
The log2 fold change was 0.037 (inactive).

For EOGT (UniProt Q5NDL2), which log2 fold change is on record?
The log2 fold change was 0.013 (inactive).

How did the log2 fold change turn out when DNAJB1 (UniProt P25685) was run?
The log2 fold change was -0.019 (inactive).

Compound: CC1=C(SC2=C1C(=N[C@H](C3=NN=C(N32)C)CC(=O)N)C4=CC=C(C=C4)Cl)C
Assay: as above
Summary of the method: as §1

Which log2 fold change does the source give for EEA1 (UniProt Q15075) here?
Its log2 fold change is -0.015 (inactive).

How did the log2 fold change turn out when FAM118A (UniProt Q9NWS6) was run?
Its log2 fold change is 0.05 (inactive).

With FADS1, A0A0A0MR51 as the target, how does the log2 fold change read?
Its log2 fold change is 0.026 (inactive).

DDX4 (UniProt Q9NQI0) was tested. Which log2 fold change did it give?
The log2 fold change was -0.11 (inactive).

Which log2 fold change does the source give for DUS3L (UniProt Q96G46) here?
Its log2 fold change is 0.04 (inactive).

With DHRS7B (UniProt Q6IAN0) as the target, how does the log2 fold change read?
The log2 fold change was 0.032 (inactive).

For DNAJC1 (UniProt Q96KC8), which log2 fold change is on record?
The log2 fold change was 0.054 (inactive).

EGR1 (UniProt P18146) was tested. Which log2 fold change did it give?
Its log2 fold change is 0.241 (inactive).

How did the log2 fold change turn out when FAM160B1 (UniProt Q5W0V3) was run?
Its log2 fold change is 0.026 (inactive).

EXOC5 (UniProt O00471) was tested. Which log2 fold change did it give?
The log2 fold change was -0.006 (inactive).

For EEF1D isoform 2 (UniProt P29692), which log2 fold change is on record?
Its log2 fold change is 0.003 (inactive).

ELOVL5 isoform 2 (UniProt Q9NYP7) was tested. Which log2 fold change did it give?
The log2 fold change was 0.021 (inactive).

DSN1 (UniProt Q9H410) was tested. Which log2 fold change did it give?
Its log2 fold change is 0.016 (inactive).

DTNBP1 (UniProt Q96EV8) was tested. Which log2 fold change did it give?
Its log2 fold change is 0.031 (inactive).

With ETNK1 (UniProt Q9HBU6) as the target, how does the log2 fold change read?
Its log2 fold change is 0.044 (inactive).

How did the log2 fold change turn out when CUTA isoform 2 (UniProt O60888) was run?
Its log2 fold change is 0.116 (inactive).

For ESYT1 isoform 2 (UniProt Q9BSJ8), which log2 fold change is on record?
The log2 fold change was -0.046 (inactive).

With DHPS (UniProt P49366) as the target, how does the log2 fold change read?
The log2 fold change was 0.013 (inactive).

How did the log2 fold change turn out when FAM241A (UniProt Q8N8J7) was run?
The log2 fold change was 0.034 (inactive).

For ECH1 (UniProt Q13011), which log2 fold change is on record?
Its log2 fold change is 0.161 (inactive).

DUS2 (UniProt Q9NX74) was tested. Which log2 fold change did it give?
Its log2 fold change is 0.055 (inactive).

EIF4E2 (UniProt O60573) was tested. Which log2 fold change did it give?
Its log2 fold change is -0.01 (inactive).

How did the log2 fold change turn out when DDOST (UniProt P39656) was run?
The log2 fold change was -0.009 (inactive).

With EDC3 (UniProt Q96F86) as the target, how does the log2 fold change read?
The log2 fold change was 0.12 (inactive).

For E2F4 (UniProt Q16254), which log2 fold change is on record?
Its log2 fold change is 0.039 (inactive).

For EHD2 (UniProt Q9NZN4), which log2 fold change is on record?
Its log2 fold change is 0.049 (inactive).

Which log2 fold change does the source give for EEF1A1 (UniProt P68104) here?
Its log2 fold change is 0.212 (inactive).

Which log2 fold change does the source give for DBR1 (UniProt Q9UK59) here?
The log2 fold change was 0 (inactive).

How did the log2 fold change turn out when CTSB (UniProt P07858) was run?
Its log2 fold change is -0.024 (inactive).

For DPH5 isoform 5 (UniProt Q9H2P9), which log2 fold change is on record?
Its log2 fold change is 0.054 (inactive).

With CUX1 isoform 3 (UniProt P39880) as the target, how does the log2 fold change read?
The log2 fold change was 0.025 (inactive).

For EGLN1 (UniProt Q9GZT9), which log2 fold change is on record?
The log2 fold change was 0.06 (inactive).

DEGS1 (UniProt O15121) was tested. Which log2 fold change did it give?
The log2 fold change was 0.04 (inactive).

Which log2 fold change does the source give for FAM177A1 isoform 2 (UniProt Q8N128) here?
Its log2 fold change is 0.047 (inactive).

Which log2 fold change does the source give for CTU1 (UniProt Q7Z7A3) here?
Its log2 fold change is 0.025 (inactive).

With EDC4 (UniProt Q6P2E9) as the target, how does the log2 fold change read?
Its log2 fold change is -0.004 (inactive).

How did the log2 fold change turn out when DHX36 (UniProt Q9H2U1) was run?
Its log2 fold change is -0.087 (inactive).

Which log2 fold change does the source give for EOGT (UniProt Q5NDL2) here?
Its log2 fold change is -0.074 (inactive).

With DNAJB1 (UniProt P25685) as the target, how does the log2 fold change read?
The log2 fold change was 0.015 (inactive).
